PubChem BioAssay AID488975 (Johns Hopkins Ion Channel Center, 2010)
Out of some 310,000 compounds screened, about 2,600 (0.84%) were called active.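 The calls were made as follows: active = B-score over 3 SD under the library average, and starting fluorescence ratio not unusually high; inactive = the rest.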 Only a selection was taken, and actives are over-represented in it overall.

What follows are compounds tested against High affinity choline transporter 1 (Homo sapiens) (UniProt Q9GZV3) (assay: inhibits the human high affinity choline transporter (AID 488975;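 as to B-score: choline stimulus applied at its EC90 after an EC20 pre-addition; B-score computed on integrated fluorescence ratio after choline addition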)). Conditions: CHT-expressing cells, membrane potential dye, choline response, at 10 µM; active compounds read low.
Chain of High affinity choline transporter 1 (Homo sapiens) (Q9GZV3 whole entry, looked up): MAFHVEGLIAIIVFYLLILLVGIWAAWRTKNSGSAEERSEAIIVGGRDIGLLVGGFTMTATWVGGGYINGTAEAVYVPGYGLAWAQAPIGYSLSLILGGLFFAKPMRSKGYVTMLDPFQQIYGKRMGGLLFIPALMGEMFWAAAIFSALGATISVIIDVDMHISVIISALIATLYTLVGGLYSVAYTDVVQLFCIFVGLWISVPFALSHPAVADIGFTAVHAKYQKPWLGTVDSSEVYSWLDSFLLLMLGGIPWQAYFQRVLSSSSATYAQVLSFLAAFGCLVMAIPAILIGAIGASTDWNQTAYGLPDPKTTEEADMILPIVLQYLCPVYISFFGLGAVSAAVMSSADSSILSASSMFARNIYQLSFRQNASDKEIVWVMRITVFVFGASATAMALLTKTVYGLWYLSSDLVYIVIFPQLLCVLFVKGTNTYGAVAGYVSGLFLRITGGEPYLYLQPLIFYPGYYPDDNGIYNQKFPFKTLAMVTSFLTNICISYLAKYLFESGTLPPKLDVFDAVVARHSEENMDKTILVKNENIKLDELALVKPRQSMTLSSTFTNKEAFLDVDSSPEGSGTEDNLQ

SMILES	B-score
O=C(NCCCn1ccnc1)c1ccccc1F	inactive
Cc1ccn2c(=O)c(NC(=O)c3cccc4ccccc34)c(C)nc2c1	inactive
COc1ccc(C(=O)C2CCCN(C(=O)c3ccc(OC)o3)C2)c(C)c1 (stereo not drawn)	inactive
CCOC(=O)[C@H]1[C@H]2COc3ccc(Cl)cc3[C@@H]2N2C(=O)c3cc(C)ccc3NC(=O)[C@@]12C	inactive
O=C(COC(=O)c1cc(S(=O)(=O)N2CCCCC2)ccc1Cl)NCc1ccco1	inactive
O=C(NCc1cccs1)C1CCN(S(=O)(=O)c2ccc(Cl)cc2)CC1	inactive
Cc1cccc(C)c1-n1c(C)cc(/C=C2\C(=O)NN(c3ccccc3)C2=O)c1C	inactive
O=C(NCC(c1ccco1)N1CCc2ccccc2C1)c1ccccc1Cl (stereo not drawn)	inactive
Cc1cc(C)n(-c2cc(Oc3ccccc3)ncn2)n1	inactive
CN1CCN(NC(=O)c2ccc(S(=O)(=O)N3CCCCCC3)cc2)CC1	inactive
COc1ccc(OCCCC(=O)Oc2ccc(OC)cc2)cc1	inactive
CN(Cc1ccccc1F)C(=O)C(Cc1ccccc1)NC(=O)c1ccccc1 (stereo not drawn)	inactive
Nc1cc(N2CCCCCC2)c2nonc2c1[N+](=O)[O-]	-7.12 (active)
N#Cc1ccc(C(=O)Nc2cccc3cccnc23)c(F)c1	-5.02 (active)
CCCCn1c(SCC(=O)NCC2CCCO2)nc2ccc(N3CCOCC3)cc2c1=O (stereo not drawn)	-5.48 (active)
Cc1cccnc1NC(=O)c1cccc(S(=O)(=O)N2CCN(c3ccc(F)cc3)CC2)c1	-6.97 (active)
O=C(Nc1cccc2cccnc12)c1cccc(Cl)c1	inactive
Cc1cc(C)c(S(=O)(=O)NCC(c2ccc3c(c2)OCO3)N2CCOCC2)c(C)c1 (stereo not drawn)	inactive
COc1ccc(Cc2nnc(SCC(=O)N(c3ccccc3)C(C)C)n(N)c2=O)cc1	inactive
COc1ccc(Cn2c(=O)sc3ccccc32)cc1OC	-5.56 (active)
CC(C)(C)c1ccc(C(=O)CSc2ncn[nH]2)cc1	-5 (active)
O=[N+]([O-])c1ccc(O)c(/C=N/Nc2ccccc2[N+](=O)[O-])c1	inactive
O=S(=O)(NCCc1csc(-c2ccccc2)n1)c1cccnc1	inactive
Cc1cc(C)c(S(=O)(=O)N2CCCC2CNC(=O)c2ccc3c(c2)OCO3)c(C)c1 (stereo not drawn)	inactive
O=[N+]([O-])c1cc(Cl)cc(/C=N/NC(=S)Nc2cc(S(=O)(=O)N3CCOCC3)ccc2Cl)c1O	-11.3 (active)

SMILES	B-score
COc1ccc(NC(=O)c2sc(N3CCOCC3)nc2-c2ccccc2)c(OC)c1	inactive
COCc1c(C(=O)N/N=C\c2cccnc2)nnn1-c1nonc1N	inactive
O=C(O)CC1=C(Nc2ccccc2)C(=O)N(c2ccccc2)C1c1ccc(Cl)cc1 (stereo not drawn)	-9.58 (active)
COc1ccc(C(=O)NC(=S)NNC(=O)c2c(-c3ccccc3)noc2C)cc1	inactive
COc1ccc(C(=NN)c2ccc(OC)cc2)cc1	inactive
O=C(NCCCn1ccnc1)C(=O)c1cn(CC(=O)N2CCCCCC2)c2ccccc12	-6.23 (active)
O=C(NCc1ccccn1)Nc1ccc(Cl)cc1	inactive
O=C(CCc1ccccc1)NNC(=O)c1ccc(Br)cc1	inactive
CCC(C)NC(=O)c1ccc(N2CCC3(CC2)OCCO3)c([N+](=O)[O-])c1 (stereo not drawn)	inactive
CN1C(=O)/C(=C/c2ccc(C(=O)NC3CCCC3)cc2)Oc2ccccc21	inactive
O=C(Nc1ncccc1O)c1ccc(S(=O)(=O)N2CCCCCC2)cc1	inactive
CN(C)C1=NC[C@H](Cc2ccccc2)N1CCc1ccc(F)cc1	inactive
Cc1ccc(-c2csc(NC(=O)C3=COCCO3)n2)cc1C	inactive
CCN(C(=O)CSc1ncn[nH]1)c1cccc2ccccc12	inactive
CCN1C(=O)[C@H]2[C@@H](c3ccc(SC4CCCCC4)c(OC)c3)N[C@@](Cc3ccccc3)(C(=O)OC)[C@H]2C1=O	inactive
O=S(=O)(NCCCc1ccccc1)c1ccc(Br)cc1	inactive
Cc1ccccc1OCC(=O)NNC(=O)c1ccc(-n2cncn2)c([N+](=O)[O-])c1	inactive
CC1CCC(CN2CCN=C2N(C)C)CC1 (stereo not drawn)	inactive
O=C(Cc1ccc(S(=O)(=O)N2CCOCC2)s1)NCCOc1ccccc1F	inactive
Cc1ccc(CS(=O)(=O)c2ncc(Cl)c(C(=O)Nc3nnc(C)s3)n2)cc1	-9.37 (active)
O=C(O)Cc1ccc(NCc2ccccc2Cl)cc1	inactive
C/C(=N\Nc1ncc(Cl)cc1Cl)c1cccs1	inactive
O=C(CN1C(=O)NC2(CCCC2)C1=O)OCCOc1ccc(F)cc1	inactive
COc1ccc(S(=O)(=O)NCc2cccnc2)cc1NC(=O)c1ccc(C)cc1	inactive
COc1ccc(N2C(=O)CNC2=S)cc1	-7.99 (active)

SMILES	B-score
Cn1cccc1/C=C1\SC(=S)N(NC(=O)c2ccc(Cl)cc2)C1=O	inactive
CCN(CC(=O)Nc1c(F)cccc1F)C(=O)c1ccc(-c2ccccc2)cc1	inactive
O=C1c2cccc3cccc(c23)C(=O)N1CCCCCc1n[nH]c(=S)o1	-5.24 (active)
O=S(=O)(O)Oc1c[nH]c2ccccc12	inactive
CN(/N=C/c1ccccc1)C(=S)c1ccccc1	inactive
N#CCCN(CCC#N)c1nnc(-c2ccccc2)s1	inactive
CCc1cc2c(NC3CCCC3)ncnc2s1	inactive
CN1CCN(S(=O)(=O)c2cccc(C(=O)O)c2)CC1	inactive
CS(=O)(=O)N1CCN(c2ccc(C(=O)NC3C4CC5CC(C4)CC3C5)cc2[N+](=O)[O-])CC1 (stereo not drawn)	inactive
Cc1cc(C)c(S(=O)(=O)n2cc(C(C)C(N)C(=O)O)c3ccccc32)c(C)c1 (stereo not drawn)	inactive
CCN(CC)C(=O)CC(c1ccc2c(c1)OCO2)c1c(OC)cc(OC)c2c(-c3ccccc3)cc(=O)oc12 (stereo not drawn)	inactive
O=C(Nc1ccc2nc3n(c(=O)c2c1)CCCC3)c1ccc(Cl)nc1	inactive
CN(CCO)c1ccc(/C=N/Nc2nncc3ccccc23)cc1	inactive
COc1ccc(-c2nn(-c3ccccc3)cc2/C=C\C(=O)N2CCOCC2)cc1[N+](=O)[O-]	inactive
O=C(NC1C2CC3CC(C2)CC1C3)c1ccc(N2CCNCC2)c([N+](=O)[O-])c1 (stereo not drawn)	-5.53 (active)
CC(=O)N1CCN(C(=O)c2cc(-c3ccc(C)o3)nc3ccccc23)CC1	inactive
CN(CCC#N)c1ncnc2scc(-c3ccccc3)c12	-6.05 (active)
CCOc1ccc(CC(=O)Nc2ccc(S(=O)(=O)Nc3cc(C)on3)cc2)cc1OCC	inactive
Cc1ccc(S(=O)(=O)NCCC(=O)OCC(=O)N(C)c2ccccc2)cc1	inactive
O=C(Nc1ccn(Cc2ccccc2)n1)c1n[nH]c([N+](=O)[O-])c1Cl	-5.17 (active)
CCN(CC)CCC(c1cc(OC)c(OC)c(OC)c1)c1c(OC)cc(OC)c2c(-c3ccccc3)cc(=O)oc12 (stereo not drawn)	inactive
C/C(=N\NC(=S)NCc1ccccc1)c1ccc(Cl)cc1	inactive
COc1ccc(N2CC(NS(=O)(=O)c3ccc4ccccc4c3)CC2=O)cc1 (stereo not drawn)	inactive
Cc1oc2cc([N+](=O)[O-])c(O)c([N+](=O)[O-])c2c1C(=O)c1ccc(Br)cc1	-6.57 (active)
Cc1ccc(Cn2ccc(NC(=O)c3cc(C(C)C)on3)n2)cc1	inactive

SMILES	B-score
COc1ccc(Cl)cc1NC(=O)CN(C)C(=O)CNC(=O)C12CC3CC(CC(C3)C1)C2	inactive
CC(=O)Nc1ccc(C(=O)Nc2cccc(S(=O)(=O)NC3=NCCC3)c2)cc1	inactive
Cc1oc2cc(Br)c(O)c(Br)c2c1C(=O)c1ccccc1	inactive
CCc1nc(C)cn1S(=O)(=O)c1cc([N+](=O)[O-])ccc1Cl	-5.38 (active)
O=C(O)c1ccccc1C(=O)Nc1ccccc1[N+](=O)[O-]	inactive
O=C(COc1ccccc1Cl)Nc1ccccc1C(=O)NC1CC1	inactive
Cc1cc(C(=O)OCC(=O)NCc2ccco2)c(C)n1-c1ccccc1	-10 (active)
CCCCC(=O)Nc1cc(C)c2c(=O)oc3ccccc3c2n1	inactive
CCN(C(=O)COC(=O)C1CCN(S(=O)(=O)c2ccc(C)c(C)c2)CC1)C1CCS(=O)(=O)C1 (stereo not drawn)	inactive
Cc1nc2ccccc2c(=O)n1-c1ccc(F)c(NC(=O)c2cccs2)c1	inactive
CN(C(=O)CN1C(=O)/C(=C/c2ccc(Cl)cc2)SC1=S)C1CCS(=O)(=O)C1 (stereo not drawn)	inactive
COc1ccc(NC(=O)CN(C)C(=O)c2cccc(S(=O)(=O)N3CCN(c4ccccc4)CC3)c2)cc1	inactive
Cc1cccc(CSc2nnc(Cn3c(=O)sc4ccccc43)n2C)c1	inactive
Cc1ccc(SCC(=O)Nc2nncs2)cc1	inactive
O=C(NNC(=S)NCc1ccco1)C(c1ccccc1)c1ccccc1	inactive
Cc1nc2ccccc2c(=O)n1-c1ccc(NS(=O)(=O)c2ccc(F)cc2F)cc1	inactive
CC(C(=O)NC1CCS(=O)(=O)C1)N1C(=O)/C(=C/c2ccc(Cl)cc2)SC1=S (stereo not drawn)	-8.07 (active)
C=CCOc1cccc(C2C(C(=O)c3ccc(C)o3)=C(O)C(=O)N2CCCn2ccnc2)c1 (stereo not drawn)	inactive
CC1CCCCN1CCCNC(=O)Cn1ncc2c([nH]c3ccccc32)c1=O (stereo not drawn)	inactive
COc1cc(C(=O)N(C)Cc2cccc(OC)c2OC)ccc1OCC(=O)Nc1cccc(C(F)(F)F)c1	inactive
COC(=O)c1ccc(SCc2ccccc2)nc1	inactive
Cc1c(Cl)cccc1NC(=O)Nc1ccc(C(=O)N2CCCC2)cc1	inactive
CCOC(=O)N1CCN(C(=O)CN(c2ccc(C)c(C)c2)S(=O)(=O)c2ccccc2)CC1	inactive
